Data: PubChem BioAssay (Tox21)
Records with an inconclusive call do not appear. Activity calls are given as the source filed them. The call rests on the fitted dose curve; in most records, active means well fitted curve in the direction sought with a large enough effect in the repeat runs; inconclusive means weak or mixed curves; inactive means no such curve, though single readings can be large; an effect the other way counts as inactive or inconclusive.

Assays:
[1] = A CellTox Green Cytotoxicity Assay to monitor cytotoxicity in HepG2 cells - 0 hour (AID 1224882); further: nearly all actives have a fitted effect of over 35% in size
In short: (§1)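 Real-time, homogeneous cytotoxicity readout: dead-cell DNA staining by CellTox Green in HepG2 monolayers, fluorescence measured at timed intervals up to 40 h of continuous compound exposure.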

[2] = A CellTox Green Cytotoxicity Assay to monitor cytotoxicity in HepG2 cells - 32 hour (AID 1224883); further: nearly all actives have a fitted effect of over 50% in size; further: potency means the concentration at half of the fitted maximal effect
In short: as §1

[3] = A CellTox Green Cytotoxicity Assay to monitor cytotoxicity in HEK293 cells - 8 hour (AID 1224884); further: nearly all actives have a fitted effect of over 35% in size
In short: (§2)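 Cytotoxicity was tracked continuously in HEK293 cells by a DNA-binding dye excluded from viable cells. Compounds were transferred in DMSO 5 h after seeding; fluorescence was recorded at intervals up to 40 h.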

[4] = qHTS RealTime-Glo MT Cell Viability Assay in HepG2 cells - 16 hour (AID 1224885); further: nearly all actives have a fitted effect of over 50% in size
In short: (§3)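 qHTS, HepG2, 600 cells/well, RealTime-Glo (NanoLuc + prosubstrate) added with cells; 5 h preincubation; DMSO compound addition; 37 C; luminescence at 0/8/16/24/32/40 h.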

[5] = qHTS RealTime-Glo MT Cell Viability Assay in HEK293 cells - 24 hour (AID 1224886); further: nearly all actives have a fitted effect of over 50% in size; further: potency means the concentration at half of the fitted maximal effect; on activity change, negative = cytotoxicity: top concentration of the series differs between compounds
In short: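 Assay medium contained NanoLuc luciferase plus cell-permeant prosubstrate, added with HEK293 cells at 600 cells/well. After 5 h at 37 C/5% CO2 compounds were added; plates stayed at 37 C for 40 h with serial luminescence reads.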

[6] = qHTS RealTime-Glo MT Cell Viability Assay in HEK293 cells - 8 hour (AID 1224887); further: nearly all actives have a fitted effect of over 50% in size; further: potency means the concentration at half of the fitted maximal effect; on activity change, negative = cytotoxicity: top concentration of the series differs between compounds
In short: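 Nonlytic bioluminescent viability monitoring. HEK293 at 600 cells/well with reagent; 5 h settle; compound transfer by pintool; plates held at 37 C and read at set time points.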

[7] = A CellTox Green Cytotoxicity Assay to monitor cytotoxicity in HEK293 cells - 16 hour (AID 1224888); further: nearly all actives have a fitted effect of over 35% in size
In short: as §2

[8] = qHTS RealTime-Glo MT Cell Viability Assay in HepG2 cells - 0 hour (AID 1224889); further: nearly all actives have a fitted effect of over 50% in size
In short: as §3

[9] = A CellTox Green Cytotoxicity Assay to monitor cytotoxicity in HepG2 cells - 8 hour (AID 1224890); further: nearly all actives have a fitted effect of over 45% in size
In short: as §1

[10] = qHTS assay to identify small molecule antagonists of the estrogen receptor alpha (ER-alpha) signaling pathway using the BG1 cell line in the presence of 0.1 nM 17-beta-estradiol - cell viability counter screen (AID 1259241); further: nearly all actives have a fitted effect of over 40% in size
In short: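 Cells were plated and left 24 hr, compounds in DMSO were pinned in, 17beta-estradiol was added to 0.1 nM final, and after 22 hr CellTiter-Fluor reagent was added for 30 min before fluorescence was read.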
On the % scale 0 is the no-effect control and ±100 the full control effect.

C1CCC2OC2C1 (configuration not stated)
inactive: Potency [1] | Potency [2] | Potency [3] | Potency [4] | Potency [5] | Potency [6] | Potency [7] | Potency [8] | Potency [9] | Potency [10]

Cc1cc(O)ccc1N
active: Potency [5] 55.3 µM | Potency [6] 43.9 µM
inactive: Potency [1] | Potency [2] | Potency [3] | Potency [4] | Potency [7] | Potency [8] | Potency [9]

CC(C)(C)c1cc(O)c(C(C)(C)C)cc1O
active: Potency [5] 21.9 µM | Potency [6] 15.5 µM
inactive: Potency [1] | Potency [2] | Potency [3] | Potency [4] | Potency [7] | Potency [8] | Potency [9]

O=c1c2ccccc2nnn1CCl
inactive: Potency [1] | Potency [2] | Potency [3] | Potency [4] | Potency [5] | Potency [6] | Potency [7] | Potency [8] | Potency [9] | Potency [10]

NCCCN(CCO)CCO
inactive: Potency [1] | Potency [2] | Potency [3] | Potency [4] | Potency [5] | Potency [6] | Potency [7] | Potency [8] | Potency [9] | Potency [10]

CC(C)CC=O
inactive: Potency [1] | Potency [2] | Potency [3] | Potency [4] | Potency [5] | Potency [6] | Potency [7] | Potency [8] | Potency [9] | Potency [10]

Cc1ccc(O)c([C@H](CCN(C(C)C)C(C)C)c2ccccc2)c1
inactive: Potency [1] | Potency [3] | Potency [4] | Potency [5] | Potency [6] | Potency [7] | Potency [8] | Potency [9] | Potency [10]
active: Potency [2] 21.3 µM

N=C(N=C(N)N)N1CCOCC1
inactive: Potency [1] | Potency [2] | Potency [3] | Potency [4] | Potency [5] | Potency [6] | Potency [7] | Potency [8] | Potency [9] | Potency [10]

NC[C@H]1O[C@H](O[C@H]2[C@H](O)[C@@H](O[C@H]3O[C@H](CO)[C@@H](O)[C@H](N)[C@H]3O)[C@H](N)C[C@@H]2N)[C@H](O)[C@@H](O)[C@@H]1O
inactive: cytotoxicity [1] 1.08% [at 6.97 µM] | cytotoxicity increase [2] 13.2% [at 6.97 µM] | cytotoxicity increase [3] 7.24% [at 6.97 µM] | activity change, negative = cytotoxic [4] 2.6% [at 6.97 µM] | activity change, negative = cytotoxicity [5] 13.6% [at 6.97 µM] | activity change, negative = cytotoxicity [6] 2.67% [at 6.97 µM] | activity change [7] 6.94% [at 6.97 µM, active compounds read high] | activity change, negative = cytotoxicity [8] 17.3% [at 6.97 µM] | cytotoxicity increase [9] 21.1% [at 6.97 µM] | activity change, negative = cytotoxicity [10] 2.35% [at 8.39 µM]

Oc1ccc(C(O)CNCCCCCCNCC(O)c2ccc(O)c(O)c2)cc1O (configuration not stated)
inactive: Potency [1] | Potency [2] | Potency [3] | Potency [4] | Potency [5] | Potency [6] | Potency [7] | Potency [8] | Potency [9] | Potency [10]

O=C1CCCCCO1
inactive: Potency [1] | Potency [2] | Potency [3] | Potency [4] | Potency [5] | Potency [6] | Potency [7] | Potency [8] | Potency [9] | Potency [10]

CCN(CC)CCOC(=O)C1(c2ccccc2)CCCC1
inactive: Potency [1] | Potency [2] | Potency [3] | Potency [4] | Potency [5] | Potency [6] | Potency [7] | Potency [8] | Potency [9] | Potency [10]

CCCCCOC(=O)COc1cc(N2C(=O)C3=C(CCCC3)C2=O)c(F)cc1Cl
inactive: Potency [1] | Potency [2] | Potency [3] | Potency [4] | Potency [5] | Potency [6] | Potency [7] | Potency [8] | Potency [9] | Potency [10]

Cc1nc2ccccc2n1Cc1ccc(Cl)cc1
inactive: Potency [1] | Potency [2] | Potency [3] | Potency [4] | Potency [7] | Potency [8] | Potency [9]
active: Potency [5] 1.9 µM | Potency [6] 8.49 µM

Nc1nc(N)c(-c2ccccc2)s1
inactive: Potency [1] | Potency [2] | Potency [3] | Potency [4] | Potency [5] | Potency [6] | Potency [7] | Potency [8] | Potency [9] | Potency [10]

CCCCCCCCCCCCC(=O)O
inactive: Potency [1] | Potency [2] | Potency [3] | Potency [4] | Potency [5] | Potency [6] | Potency [7] | Potency [8] | Potency [9] | Potency [10]

CC(C)NCC(O)COc1ccc(CC(N)=O)cc1 (configuration not stated)
inactive: Potency [1] | Potency [2] | Potency [3] | Potency [4] | Potency [5] | Potency [6] | Potency [7] | Potency [8] | Potency [9] | Potency [10]

COc1ccc(OC)c(OC)c1
inactive: Potency [1] | Potency [2] | Potency [3] | Potency [4] | Potency [5] | Potency [6] | Potency [7] | Potency [8] | Potency [9] | Potency [10]

C=CCCCCCC
inactive: Potency [1] | Potency [2] | Potency [3] | Potency [4] | Potency [5] | Potency [6] | Potency [7] | Potency [8] | Potency [9] | Potency [10]

CCCCCCCCC(CO)CCCCCC (configuration not stated)
inactive: Potency [1] | Potency [2] | Potency [3] | Potency [4] | Potency [5] | Potency [6] | Potency [7] | Potency [8] | Potency [9] | Potency [10]

CCOC(=O)CC(C)C
inactive: Potency [1] | Potency [2] | Potency [3] | Potency [4] | Potency [5] | Potency [6] | Potency [7] | Potency [8] | Potency [9] | Potency [10]

CCCCCCCCCCCCCCCBr
inactive: Potency [1] | Potency [2] | Potency [3] | Potency [4] | Potency [5] | Potency [6] | Potency [7] | Potency [8] | Potency [9] | Potency [10]
